Inconclusive results are not listed. Activity calls are given as the source filed them. Calls come from the whole dose curve; as a rule, active = well fitted curve in the direction sought with a large enough effect; inconclusive = small, poorly fitted or top-dose-only effect, or another doubt; inactive = no such curve, though single readings can be large; an effect the other way counts as inactive or inconclusive.
Columns and labels:
[1] = Quantitative High-Throughput drug screen in 47 multiple myeloma cell lines against the NCATS MIPE library collection: KMS26_JCRB cell viability assay (AID 1918975); note: nearly all actives have a fitted effect of over 45% in size
Outline: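 Myeloma cells (500 per well) were exposed to MIPE 4.0 compounds by pin transfer and incubated 48 hours at 37C, 5% CO2. Viability was read as ATP by CellTiter-Glo luminescence, normalised to DMSO (100%) and media-only (0%) wells.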

[2] = Quantitative High-Throughput drug screen in 47 multiple myeloma cell lines against the NCATS MIPE library collection: MMM1_PLB cell viability assay (AID 1918976); note: nearly all actives have a fitted effect of over 35% in size
Outline: (§1)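 Plated at 500 cells per well, myeloma lines received MIPE 4.0 compounds by pin tool. Following 48 h culture at 37 °C, CellTiter-Glo luminescence gave viability relative to DMSO and media-only controls.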

[3] = Quantitative High-Throughput drug screen in 47 multiple myeloma cell lines against the NCATS MIPE library collection: NCIH929_DSMZ cell viability assay (AID 1918978); note: nearly all actives have a fitted effect of over 35% in size
Outline: as §1

[4] = Quantitative High-Throughput drug screen in 47 multiple myeloma cell lines against the NCATS MIPE library collection: OCIMY1_PLB cell viability assay (AID 1918979); note: nearly all actives have a fitted effect of over 35% in size
Outline: as §1

[5] = Quantitative High-Throughput drug screen in 47 multiple myeloma cell lines against the NCATS MIPE library collection: MM1S_ATCC cell viability assay (AID 1918980); note: nearly all actives have a fitted effect of over 45% in size
Outline: as §1

[6] = Quantitative High-Throughput drug screen in 47 multiple myeloma cell lines against the NCATS MIPE library collection: MM1R_ATCC cell viability assay (AID 1918981); note: nearly all actives have a fitted effect of over 35% in size
Outline: as §1

[7] = Quantitative High-Throughput drug screen in 47 multiple myeloma cell lines against the NCATS MIPE library collection: LP1_DSMZ cell viability assay (AID 1918982); note: nearly all actives have a fitted effect of over 35% in size
Outline: as §1

[8] = Quantitative High-Throughput drug screen in 47 multiple myeloma cell lines against the NCATS MIPE library collection: KMS28PE_JCRB cell viability assay (AID 1918983); note: nearly all actives have a fitted effect of over 35% in size
Outline: as §1

[9] = Quantitative High-Throughput drug screen in 47 multiple myeloma cell lines against the NCATS MIPE library collection: L363_DSMZ cell viability assay (AID 1918984); note: nearly all actives have a fitted effect of over 40% in size
Outline: as §1

[10] = Quantitative High-Throughput drug screen in 47 multiple myeloma cell lines against the NCATS MIPE library collection: KMS34_JCRB cell viability assay (AID 1918985); note: nearly all actives have a fitted effect of over 40% in size
Outline: as §1

[11] = Quantitative High-Throughput drug screen in 47 multiple myeloma cell lines against the NCATS MIPE library collection: OCIMY7_PLB cell viability assay (AID 1918987); note: nearly all actives have a fitted effect of over 65% in size
Outline: as §1

[12] = Quantitative High-Throughput drug screen in 47 multiple myeloma cell lines against the NCATS MIPE library collection: OPM1_PLB cell viability assay (AID 1918989); note: nearly all actives have a fitted effect of over 40% in size
Outline: as §1

[13] = Quantitative High-Throughput drug screen in 47 multiple myeloma cell lines against the NCATS MIPE library collection: SKMM1_PLB cell viability assay (AID 1919863); conditions: SKMM1 myeloma viability, CellTiter-Glo ATP, 48 h; viability: stronger effect = lower value; note: nearly all actives have a fitted effect of over 35% in size
Outline: as §1

[14] = Quantitative High-Throughput drug screen in 47 multiple myeloma cell lines against the NCATS MIPE library collection: U266_ATCC cell viability assay (AID 1919864); note: nearly all actives have a fitted effect of over 35% in size
Outline: as §1

[15] = Quantitative High-Throughput drug screen in 47 multiple myeloma cell lines against the NCATS MIPE library collection: XG6_PLB cell viability assay (AID 1919865); note: nearly all actives have a fitted effect of over 40% in size
Outline: as §1

[16] = Quantitative High-Throughput drug screen in 47 multiple myeloma cell lines against the NCATS MIPE library collection: VP6_DJ cell viability assay (AID 1919867); note: nearly all actives have a fitted effect of over 40% in size
Outline: as §1

[17] = Quantitative High-Throughput drug screen in 47 multiple myeloma cell lines against the NCATS MIPE library collection: MOLP8_DSMZ cell viability assay (AID 1918977); note: nearly all actives have a fitted effect of over 45% in size
Outline: as §1

[18] = Quantitative High-Throughput drug screen in 47 multiple myeloma cell lines against the NCATS MIPE library collection: OCIMY5_PLB cell viability assay (AID 1918988); note: nearly all actives have a fitted effect of over 65% in size
Outline: as §1

[19] = Quantitative High-Throughput drug screen in 47 multiple myeloma cell lines against the NCATS MIPE library collection: XG1_PLB cell viability assay (AID 1919866); note: nearly all actives have a fitted effect of over 35% in size
Outline: as §1

Measured: Potency
Potency is the fitted concentration of half-maximal effect.

Nc1nc(Nc2ccc(S(N)(=O)=O)cc2)nn1C(=O)c1c(F)cccc1F
active: [1] 7430 nM | [2] 10500 nM | [3] 4180 nM | [4] 13200 nM | [5] 7430 nM | [6] 6620 nM | [7] 8330 nM | [8] 8330 nM | [9] 2960 nM | [10] 8330 nM | [11] 3320 nM | [12] 7430 nM | [13] 10500 nM | [14] 7430 nM | [15] 2350 nM | [16] 5260 nM

CC(C)c1cc(C(=O)N2Cc3ccc(CN4CCN(C)CC4)cc3C2)c(O)cc1O
active: [1] 235 nM | [2] 418 nM | [17] 148 nM | [4] 418 nM | [5] 332 nM | [6] 418 nM | [8] 332 nM | [9] 59 nM | [10] 235 nM | [11] 26.4 nM | [18] 105 nM | [12] 118 nM | [13] 418 nM | [14] 209 nM | [15] 296 nM | [19] 148 nM | [16] 148 nM

Cc1cc(C(=O)N2CCN(c3cccc(Cl)c3)CC2)n(-c2ccccc2)n1
active: [1] 18700 nM | [2] 7430 nM | [3] 16600 nM | [4] 3720 nM | [5] 16600 nM | [6] 9350 nM | [7] 5260 nM | [8] 1870 nM | [9] 132 nM | [10] 1050 nM | [11] 59 nM | [18] 187 nM | [12] 5260 nM | [13] 296 nM | [15] 118 nM | [16] 1320 nM

Nc1ncnc2c1c(-c1cccc(OCc3ccccc3)c1)cn2C1CC(CN2CCCC2)C1 (stereo not given)
active: [1] 4690 nM | [2] 1050 nM | [17] 16600 nM | [4] 10500 nM | [5] 1870 nM | [6] 1660 nM | [7] 5900 nM | [8] 1050 nM | [9] 332 nM | [10] 11800 nM | [11] 1480 nM | [12] 5900 nM | [13] 20900 nM | [15] 5260 nM | [16] 743 nM

CC[C@@]1(O)C(=O)OCc2c1cc1n(c2=O)Cc2cc3cc(O)ccc3nc2-1
active: [1] 5260 nM | [2] 11800 nM | [17] 662 nM | [4] 1660 nM | [5] 52.6 nM | [6] 66.2 nM | [7] 2640 nM | [8] 469 nM | [9] 935 nM | [10] 1180 nM | [11] 10.5 nM | [18] 1660 nM | [12] 2960 nM | [13] 1320 nM | [15] 13.2 nM | [19] 66.2 nM | [16] 418 nM

COCCOc1ccc2c(c1)ncn2-c1ccc2cccc(N3CCC(N)CC3)c2n1
active: [1] 13200 nM | [2] 23500 nM | [3] 1660 nM | [4] 2640 nM | [5] 3720 nM | [6] 1660 nM | [7] 2090 nM | [8] 13200 nM | [9] 187 nM | [10] 372 nM | [11] 469 nM | [18] 235 nM | [12] 93.5 nM | [13] 23500 nM | [14] 8330 nM | [15] 372 nM

CCN1CCN(CC(=O)Nc2ccc(-c3cccc4c(=O)cc(N5CCOCC5)oc34)c3sc4ccccc4c23)CC1
active: [1] 1320 nM | [2] 2350 nM | [17] 526 nM | [4] 5900 nM | [5] 7430 nM | [6] 1480 nM | [7] 1480 nM | [8] 5260 nM | [9] 33.2 nM | [10] 2090 nM | [11] 46.9 nM | [18] 1050 nM | [12] 264 nM | [13] 7430 nM | [14] 18700 nM | [15] 2350 nM | [19] 935 nM | [16] 469 nM

O=C(Nc1nc2cccc(-c3ccc(CN4CCS(=O)(=O)CC4)cc3)n2n1)C1CC1
active: [1] 13200 nM | [2] 9350 nM | [17] 14800 nM | [4] 23500 nM | [5] 20900 nM | [6] 14800 nM | [7] 20900 nM | [8] 13200 nM | [11] 9350 nM | [18] 6620 nM | [12] 14800 nM | [13] 16600 nM | [14] 14800 nM | [15] 16600 nM | [16] 18700 nM

O=C(Cc1ccc(-c2ccc(OCCN3CCOCC3)cc2)cn1)NCc1ccccc1
active: [1] 83.3 nM | [2] 14800 nM | [17] 83.3 nM | [3] 93.5 nM | [5] 132 nM | [6] 187 nM | [7] 41.8 nM | [8] 46.9 nM | [9] 14.8 nM | [10] 14.8 nM | [11] 1 nM | [18] 11.8 nM | [12] 29.6 nM | [13] 16.6 nM | [16] 26.4 nM

Source: PubChem BioAssay (NCATS)
